# In PubChem BioAssay (NCATS):
# Records with an inconclusive call do not appear. Calls of active or inactive are those of the source. Calls come from the whole dose curve; as a rule, active = well fitted inhibition curve with a large enough effect; inconclusive = small, poorly fitted or top-dose-only effect; inactive = flat fitted curve, though single readings scatter.
# Tested on: P94_40
# Test: qHTS profiling for inhibitors of Plasmodium falciparum proliferation (AID 504749); note: nearly all actives have a fitted effect of over 60% in size;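 for activity, negative = inhibition: 0% = DMSO vehicle and full inhibition = artemisinin control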
# Details: P. falciparum in erythrocytes, SYBR Green DNA, 72 h; series mostly up to 28.7 µM; activity, negative = inhibition: at the top concentration
# How it was run: (§1)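 Parasite proliferation within erythrocytes, 72 h exposure. Endpoint: SYBR Green I fluorescence after overnight lysis at room temperature. Controls: 0.29 uM artemisinin, DMSO.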
# Potency is the fitted concentration of half-maximal effect.
Compound,"activity, negative = inhibition",Potency
CCCCC(CC)COS(=O)(=O)O (stereo not given),-0.904% (inactive),–
CC1(O)CCC(C(C)(C)O)CC1 (stereo not given),4.22% (inactive),–
CCCCCCOC(=O)c1cccnc1,6.14% (inactive),–
FC(F)(F)COCC(F)(F)F,3.19% (inactive),–
CCCCCCCCCCCC(=O)N(CCO)CCO,12.7% (inactive),–
O=P(O)(O)OC[C@H]1O[C@](O)(COP(=O)(O)O)[C@@H](O)[C@@H]1O,2.86% (inactive),–
COc1cc(S(C)=O)ccc1-c1nc2ncccc2[nH]1 (stereo not given),4.94% (inactive),–
O=c1[nH]c(=O)n([C@H]2C[C@H](O)[C@@H](CO)O2)cc1/C=C/Br,11.7% (inactive),–
CC(=O)[C@H]1CC[C@H]2[C@@H]3C=CC4=CC(=O)CC[C@@]4(C)[C@H]3CC[C@]12C,-14.6% [at 12.8 µM] (inactive),–
NC(N)=O,-0.273% (inactive),–
CCC(C(=O)NC(N)=O)c1ccccc1 (stereo not given),5.91% (inactive),–
CC(CCc1ccc(O)cc1)NCC(O)c1ccc(O)cc1 (stereo not given),4.17% (inactive),–
Nc1nccs1,1.56% (inactive),–
NC(=S)NS(=O)(=O)c1ccc(N)cc1,-10.6% (inactive),–
O=C(OCc1ccccc1)c1ccc(O)cc1,13.2% (inactive),–
CC1C(=O)CC2C3(C)CCC2(C(C)C(=O)O)C(=O)C13 (stereo not given),1% (inactive),–
O=C(NNCS(=O)(=O)O)c1ccncc1,-0.525% (inactive),–
CC(=O)Nc1ccc(OC(C)=O)cc1,15.6% (inactive),–
CC/C(=C(/CC)c1ccc(OP(=O)(O)O)cc1)c1ccc(OP(=O)(O)O)cc1,9.12% (inactive),–
OC[C@H]1O[C@@](CO)(O[C@H]2O[C@H](CO)[C@@H](O)[C@H](O)[C@H]2O)[C@@H](O)[C@@H]1O,7.95% (inactive),–

Compound,"activity, negative = inhibition",Potency
[O-][N+](=Nc1ccccc1)c1ccccc1,11% (inactive),–
NC(=O)[C@H]1O[C@@H](O)[C@H](O)[C@@H](O)[C@@H]1O,-1.54% (inactive),–
CC(C)CCC[C@@H](C)[C@H]1CC[C@H]2[C@@H]3CC[C@@H]4C[C@H](O)CC[C@]4(C)[C@H]3CC[C@]12C,-0.679% (inactive),–
ClC(Cl)Cl,14.3% (inactive),–
FC(F)(F)C(F)(F)C(F)(F)C(F)(F)C(F)(F)F,7.46% (inactive),–
CC(CC=O)CCCC(C)(C)O (stereo not given),5.63% (inactive),–
CC(C)[C@H](N)C(=O)OCC(CO)OCn1cnc2c(=O)[nH]c(N)nc21 (stereo not given in full),3.13% (inactive),–
CC(C)CCC[C@@H](C)[C@H]1CC[C@H]2[C@@H]3CC=C4C[C@@H](O)CC[C@]4(C)[C@H]3CC[C@]12C,12.6% (inactive),–
CC(C)c1ncc([N+](=O)[O-])n1C,6.32% (inactive),–
CCCc1ccc(C(=O)O)cc1,15.7% (inactive),–
C=CC(=O)O,22.6% (inactive),–
COC(=O)CC[C@H](N)C(=O)O,7.09% (inactive),–
CN1C(=O)C[C@@H](C(=O)N[C@@H](Cc2cnc[nH]2)C(=O)N2CCC[C@H]2C(N)=O)NC1=O,3.79% (inactive),–
Cc1ncc(C[n+]2csc(CCOP(=O)(O)O)c2C)c(N)n1,12% (inactive),–
O=C(O)COc1ccccc1/C=N/NC(=O)c1ccncc1,2.43% (inactive),–
O=C(/C=C/c1cccc(F)c1)NC1CC1,6.35% (inactive),–
CC(C)(Oc1ccc(C2CCCc3ccccc32)cc1)C(=O)O (stereo not given),9.46% (inactive),–
O=C(O)[C@H]1C(=CCO)O[C@H]2CC(=O)N12,8.58% (inactive),–
CN=C1C=CC(=C(c2ccc(N(C)C)cc2)c2ccc(N(C)C)cc2)C=C1,–,1000 nM (active)
CO,6.73% (inactive),–

# Tested on: PAD
# Test: as above
# Details: P. falciparum in erythrocytes, SYBR Green DNA, 72 h; series mostly up to 28.7 µM; activity, negative = inhibition: at the top concentration
# How it was run: as §1
Compound,"activity, negative = inhibition",Potency
CCCCC(CC)COS(=O)(=O)O (stereo not given),1.33% (inactive),–
CC1(O)CCC(C(C)(C)O)CC1 (stereo not given),15.7% (inactive),–
CCCCCCOC(=O)c1cccnc1,6.04% (inactive),–
FC(F)(F)COCC(F)(F)F,9.12% (inactive),–
CCCCCCCCCCCC(=O)N(CCO)CCO,1.45% (inactive),–
O=P(O)(O)OC[C@H]1O[C@](O)(COP(=O)(O)O)[C@@H](O)[C@@H]1O,13.5% (inactive),–
COc1cc(S(C)=O)ccc1-c1nc2ncccc2[nH]1 (stereo not given),6.97% (inactive),–
O=c1[nH]c(=O)n([C@H]2C[C@H](O)[C@@H](CO)O2)cc1/C=C/Br,9.33% (inactive),–
CC(=O)[C@H]1CC[C@H]2[C@@H]3C=CC4=CC(=O)CC[C@@]4(C)[C@H]3CC[C@]12C,10.5% [at 12.8 µM] (inactive),–
NC(N)=O,12.5% (inactive),–
CCC(C(=O)NC(N)=O)c1ccccc1 (stereo not given),-5.16% (inactive),–
CC(CCc1ccc(O)cc1)NCC(O)c1ccc(O)cc1 (stereo not given),6.89% (inactive),–
Nc1nccs1,9.16% (inactive),–
NC(=S)NS(=O)(=O)c1ccc(N)cc1,-1.69% (inactive),–
O=C(OCc1ccccc1)c1ccc(O)cc1,4.46% (inactive),–
CC1C(=O)CC2C3(C)CCC2(C(C)C(=O)O)C(=O)C13 (stereo not given),8.05% (inactive),–
O=C(NNCS(=O)(=O)O)c1ccncc1,10.2% (inactive),–
CC(=O)Nc1ccc(OC(C)=O)cc1,8.52% (inactive),–
CC/C(=C(/CC)c1ccc(OP(=O)(O)O)cc1)c1ccc(OP(=O)(O)O)cc1,12.3% (inactive),–
OC[C@H]1O[C@@](CO)(O[C@H]2O[C@H](CO)[C@@H](O)[C@H](O)[C@H]2O)[C@@H](O)[C@@H]1O,5.02% (inactive),–

Compound,"activity, negative = inhibition",Potency
[O-][N+](=Nc1ccccc1)c1ccccc1,4.97% (inactive),–
NC(=O)[C@H]1O[C@@H](O)[C@H](O)[C@@H](O)[C@@H]1O,15.4% (inactive),–
CC(C)CCC[C@@H](C)[C@H]1CC[C@H]2[C@@H]3CC[C@@H]4C[C@H](O)CC[C@]4(C)[C@H]3CC[C@]12C,2.61% (inactive),–
ClC(Cl)Cl,5.28% (inactive),–
FC(F)(F)C(F)(F)C(F)(F)C(F)(F)C(F)(F)F,12.3% (inactive),–
CC(CC=O)CCCC(C)(C)O (stereo not given),3.05% (inactive),–
CC(C)[C@H](N)C(=O)OCC(CO)OCn1cnc2c(=O)[nH]c(N)nc21 (stereo not given in full),11.2% (inactive),–
CC(C)CCC[C@@H](C)[C@H]1CC[C@H]2[C@@H]3CC=C4C[C@@H](O)CC[C@]4(C)[C@H]3CC[C@]12C,17.9% (inactive),–
CC(C)c1ncc([N+](=O)[O-])n1C,12% (inactive),–
CCCc1ccc(C(=O)O)cc1,16.3% (inactive),–
C=CC(=O)O,12.7% (inactive),–
COC(=O)CC[C@H](N)C(=O)O,12.8% (inactive),–
CN1C(=O)C[C@@H](C(=O)N[C@@H](Cc2cnc[nH]2)C(=O)N2CCC[C@H]2C(N)=O)NC1=O,8.93% (inactive),–
Cc1ncc(C[n+]2csc(CCOP(=O)(O)O)c2C)c(N)n1,5.26% (inactive),–
O=C(O)COc1ccccc1/C=N/NC(=O)c1ccncc1,1.89% (inactive),–
O=C(/C=C/c1cccc(F)c1)NC1CC1,-2.96% (inactive),–
CC(C)(Oc1ccc(C2CCCc3ccccc32)cc1)C(=O)O (stereo not given),8.5% (inactive),–
O=C(O)[C@H]1C(=CCO)O[C@H]2CC(=O)N12,12.1% (inactive),–
CN=C1C=CC(=C(c2ccc(N(C)C)cc2)c2ccc(N(C)C)cc2)C=C1,–,1000 nM (active)
CO,19.3% (inactive),–
